Assay outcomes from PubChem.
TRHR enhancer = qHTS for Small Molecule Agonists and Allosteric Enhancers of Human TRH Receptor: Primary Screen for Enhancers. TRHR cells, fluo-8 calcium fluorescence, EC20 TRH enhancement. enhancement, % at 2 µM. 0.66% of 360,000 active. AID 493056, 2011; in the data active means enhancement above about 30%
Target sequence (P34981 whole entry, looked up): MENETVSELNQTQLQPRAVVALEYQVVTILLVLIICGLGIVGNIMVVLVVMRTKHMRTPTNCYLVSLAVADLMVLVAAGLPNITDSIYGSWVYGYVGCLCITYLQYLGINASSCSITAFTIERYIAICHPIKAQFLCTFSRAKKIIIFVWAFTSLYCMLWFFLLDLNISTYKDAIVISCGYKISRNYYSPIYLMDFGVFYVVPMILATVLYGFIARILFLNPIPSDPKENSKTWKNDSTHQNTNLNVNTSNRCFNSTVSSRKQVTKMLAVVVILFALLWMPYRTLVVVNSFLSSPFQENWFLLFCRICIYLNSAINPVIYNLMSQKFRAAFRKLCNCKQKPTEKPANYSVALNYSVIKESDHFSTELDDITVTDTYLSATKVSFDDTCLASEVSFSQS
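TRHR-expressing cells loaded with fluo-8 calcium dye were read kinetically (ex 480/em 530) during compound addition, then stimulated with an EC20 of TRH (10 nM final). Enhancement of the Gq-mediated intracellular calcium response was scored.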
TRHR ag = qHTS for Small Molecule Agonists and Allosteric Enhancers of Human TRH Receptor: Primary Screen for Agonists; Thyrotropin-releasing hormone receptor (Homo sapiens), P34981; TRHR cells, calcium flux fluo-8, FDSS agonist mode; activation, % at 2 µM; 0.18% of 360,000 active; AID 493084, 2011
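TRHR-expressing cells loaded with fluo-8 calcium dye; 23 nL library compound pin-transferred, kinetic FDSS fluorescence (Ex 480/Em 530) recorded about 180 s for agonist-induced calcium release, before a 10 nM TRH EC20 addition for potentiator mode.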
D1 agonist = Allosteric Agonists of the Human D1 Dopamine Receptor: qHTS; D(1A) dopamine receptor (Homo sapiens), P21728; HEK293 T-REx D1 cells, calcium flux, agonist mode; activation, % at 2 µM; 1% of 360,000 active; AID 504660, 2011
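Inducible HEK293 T-REx D1 cells, force-coupled to calcium signalling, were plated at 4000 cells/well with tetracycline and held overnight at 30 C. After no-wash calcium dye loading, compound-evoked calcium rise over 180 s flagged agonists.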
D1 antag = Antagonist of Human D 1 Dopamine Receptor: qHTS. D(1A) dopamine receptor (Homo sapiens), P21728. HEK293 TREx D1 cells, calcium flux, dopamine EC80; stronger effect = lower value. activity change, negative = inhibition, % at 10 µM. 3.2% of 360,000 active; in the data active means activity change below about -30%
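HEK293 T-REx cells expressing inducible, force-coupled D1 receptor; no-wash Ca dye, 30–90 min RT. Cmpd → 180 s read at 1 Hz → EC80 DA → 180 s read.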
D1 potentiator = Potentiators of Human D1 Dopamine Receptor: qHTS | 0.036% of 360,000 active | potentiation, % at 10 µM | HEK293 TREx D1 cells, calcium flux, dopamine EC20 potentiation; in the data active means potentiation above about 30%
Numbers stand for hits; – = inactive; · = no result given; ! = not confirmed by another sample. Rows were chosen to be rich in hits. Some 4.6% of all compounds tested hit in one or more screens of this group. Unless noted, no stated cut-off is given here; in the data, active means activation above about 30%; inactive means the rest.

SMILES	TRHR enhancer	TRHR ag	D1 agonist	D1 antag	D1 potentiator
CC1(C)CSC(=NCc2ccccc2)N1C(=O)c1cccc([N+](=O)[O-])c1	–	56	85	-38	–
O=C(c1cccc(S(=O)(=O)N2CCOCC2)c1)N(CCO)Cc1ccccc1	–	–	–	-32.7	–
COc1cccc(NC(=O)COc2cccc(-n3cnnn3)c2)c1	–	–	–	–	–
CC(C)N1CCN(c2ccc(OC[C@H]3CO[C@](Cn4cncn4)(c4ccc(Cl)cc4Cl)O3)cc2)CC1	–	–	62	-44	–
CCN1CCN(C2=CC3=CC(=C(C#N)C#N)CCC3CC2)CC1 (stereo not drawn)	–	235	590	–	–
CCOC(=O)c1cc(C)n(CC2CCC(C(=O)Nc3cccc(Cl)c3)CC2)c1C (stereo not drawn)	–	–	–	–	–
Cc1cccn2c(=O)c3cc(C#N)c(=N)n(CCN4CCOCC4)c3nc12	32	–	–	–	–
CC(OC(=O)C1CCN(c2ccc(C(F)(F)F)cn2)CC1)C(=O)Nc1ccc(S(N)(=O)=O)cc1 (stereo not drawn)	–	–	–	–	–
CC(=O)Nc1cccc(NC(=O)c2c(-c3ccccc3)c(-c3ccccc3)nn(C)c2=O)c1	–	–	–	–	–
C=CCSC1=N/C(=C/c2ccsc2)C(=O)N1c1ccccc1	–	–	–	-58	–
COc1ccccc1NC(=O)c1sc2nc(Cc3ccccc3)cc(C(F)(F)F)c2c1N	–	–	–	–	–
CC(=O)c1c(C)[nH]c(C(=O)COc2cc(C)ccc2C(C)C)c1C	–	–	–	-36	–
COC(=O)c1ccccc1NS(=O)(=O)c1ccc2c(c1)oc(=O)n2C	–	–	–	–	–
COc1ccc(C)cc1Nc1n[n+](-c2ccccc2)c(-c2ccc(OC)c(OC)c2OC)s1	–	–	–	-37.4	–
Cc1ccc(NC(=O)c2nc(-c3ccncc3)no2)c(Cl)c1	–	–	–	-47.4	–
S=C(NCc1ccccc1)N1CCN(Cc2ccc3c(c2)OCO3)CC1	–	–	–	–	–
O=C(Nc1ccccc1Sc1ccccc1)c1ccc(F)cc1	–	–	–	–	–
Cc1ccc2occ(/C=N/NC(=O)c3ccc(Cl)cc3)c(=O)c2c1	–	–	–	–	–
COc1ccccc1C(=O)c1c(N)c(-c2nc(-c3ccccc3)cs2)c2ccccn12	–	–	–	–	–
CCC(C)NC(=O)CSc1nc2cc(S(=O)(=O)N3CCOCC3)ccc2n1CC (stereo not drawn)	–	–	–	-32	–
O=C(C1CCN(S(=O)(=O)Cc2ccccc2)CC1)N1CCN(c2ncccn2)CC1	–	–	–	–	–
Cc1ccc(S(=O)(=O)N2CCCN(S(=O)(=O)c3ccc(C)cc3)CC2)cc1	–	–	–	-34	–
N#C/C(=C\N1CCN(Cc2ccc3c(c2)OCO3)CC1)c1nc2ccccc2s1	–	–	–	–	–
O=C(OCc1ccco1)c1ccc2c(c1)N(Cc1ccc([N+](=O)[O-])cc1)C(=O)c1ccccc1S2	–	–	–	–	–
O=C(CSc1ncc2c(n1)-c1cc(Cl)ccc1N(Cc1ccccc1F)S2(=O)=O)Nc1cccc(C(F)(F)F)c1	–	–	–	–	–
SMILES	TRHR enhancer	TRHR ag	D1 agonist	D1 antag	D1 potentiator
Cc1ccc(S(=O)(=O)c2nc(Nc3nccs3)sc2Cl)cc1	30	–	–	–	–
COc1cc2c(c(O)c1OC)-c1c(cc(OC)c(OC)c1OC)C[C@@H](C)[C@@H](C)C2	–	–	–	-40	–
NS(=O)(=O)c1ccc(CCNC(=O)CN2CCC(Cc3ccccc3)CC2)cc1	–	–	–	-44	–
COc1cc2[nH]c(=O)n(CCCC(=O)N(C)Cc3ccccc3)c(=O)c2cc1OC	–	–	–	–	–
CCN(CC)c1ccc(C=C(c2nnnn2-c2ccc(C)cc2)c2nnnn2-c2ccc(C)cc2)cc1	–	–	32	–	–
Cc1ccccc1CN1CCc2c(OCC(=O)N3CCCCC3)cccc2C1=O	–	–	–	-41	–
CNc1ccc(C(=O)OCC(=O)Nc2ccnn2C(C)C)cc1[N+](=O)[O-]	–	–	–	-42.1	–
C=CCN1C(=O)/C(=C/c2ccc(O)c(OC)c2)S/C1=N/c1nccs1	–	72	130	–	–
CCOc1ccc(S(=O)(=O)NCc2cccn2Cc2cccc(C)c2)cc1	–	–	–	–	–
Cn1cc(SCC(=O)Nc2ccc3c(c2)OCCO3)c2ccccc21	–	–	–	-38.9	–
NC(=O)CN1C(=O)NC2(CCOc3ccccc32)C1=O (stereo not drawn)	–	–	–	-74.6	–
COc1ccccc1N1CCN(C2CCCN(C(=O)CN3CCCC3=O)C2)CC1 (stereo not drawn)	–	–	–	-32	–
CCCSc1nc2c(c(=O)[nH]1)C(c1ccc(F)cc1F)CC(=O)N2 (stereo not drawn)	–	–	37	–	–
O=C(Nc1ccccc1F)c1nc(S(=O)(=O)Cc2ccccc2F)ncc1Cl	–	–	–	-45	–
COc1cccc(N2CC(NS(=O)(=O)c3ccc4ccccc4c3)CC2=O)c1 (stereo not drawn)	–	–	31	–	–
COc1ccc(C(=O)Nc2nc3ccc(OC)cc3s2)cc1	–	–	–	–	–
CCOC(=O)N1CCN(C(=O)C(C)N(c2ccc(Oc3ccccc3)cc2)S(C)(=O)=O)CC1 (stereo not drawn)	–	–	–	–	–
O=C(Nc1ccccc1C(=O)OCc1cc(=O)n2c3c(sc2n1)CCCC3)c1cccc(Cl)c1	–	–	–	–	–
S=c1[nH]nc(Nc2cccc3ccccc23)s1	–	–	–	-33	–
S=C(Nc1ccc2nsnc2c1)N1CCCCCC1	–	–	–	–	–
CS(=O)(=O)c1ccc2nc(NC(=O)Nc3cccc(Cl)c3)sc2c1	–	–	34	–	–
O=C(Nc1ccc(N2CCOCC2)cc1)c1ccc2nc(-c3ccco3)c(-c3ccco3)nc2c1	–	–	–	–	–
O=C(O)Cc1ccc(NC(=S)NCc2ccco2)cc1	–	–	–	-39.5	–
Fc1ccc(/C=C2\CCCC3=C2NC(=S)NC3c2ccc(F)cc2)cc1 (stereo not drawn)	–	–	–	–	–
CC(C)CN1CCC(Oc2cccc(C(=O)NCCc3ccccc3)c2)CC1	–	–	–	-38.1	–
Cc1ccc(NC(=O)Cn2c(=O)n(CC3CCC(C(=O)NC(C)C)CC3)c(=O)c3sccc32)cc1 (stereo not drawn)	–	–	–	-44.1	–
C/C(=N\OC(=O)c1ccc(Cl)cc1)c1nccs1	–	–	–	-32	–
